PTHR1 agonist: agonists of human PTHR1 parathyroid hormone receptor; Q03431; HEK293 GP2 PTHR1 cells, GloSensor cAMP luminescence, 1 h; Potency, µM (titrated, usually from 115 µM), without a hit: at the top dose activation, hits mostly activators; hit rate 0.075% among 410,000; AID 743266; further: potency means the concentration at half of the fitted maximal effect; nearly all actives have a fitted effect of over 55% in size
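HEK-293-derived GP2 cells expressing PTHR1 and a GloSensor cAMP reporter, 3,000/well, plated overnight, given luciferin plus IBMX (each 0.5 mM as added) for 1 h at 37 °C, then compound for 1 h at 37 °C. Luminescence was read after 15 min at room temperature.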
GLP1R cytotox: cytotoxicity in counter-screen for GLP-1R inverse agonists | hit rate 0.13% among 410,000 | Potency, µM (titrated, usually from 38.3 µM), inactives show at the highest dose activity change, negative = inhibition, actives largely listed as inhibitors | AID 624418 | HEK293 cAMP-luciferase reporter cells, luminescence, 24 h;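 further: loss of luciferase light is scored as toxicity; potency means the concentration at half of the fitted maximal effect; on the % scale 0 is the no-effect control and ±100 the full control effect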
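Luminescence readout: signal drop marks cytotoxicity. Plated cells grew 12 h at 37 °C, 5% CO2, received 23 nL compound for 24 h, then got luciferase reagent, read after 12 min at RT.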
GLP-1R agonist: agonists of human GLP-1 receptor | AID 624172 | HEK293 GLP-1R CRE-luciferase, luminescence, 4-6 h; cells express a hypersensitive GLP-1R form | Potency, µM (highest dose often 45.6 µM), without a hit: top-dose activation, actives largely listed as activators | hit rate 0.007% among 380,000; further: potency means the concentration at half of the fitted maximal effect; % of control where 0% means no effect
GLP1R inv ag: acts as inverse agonist at human GLP-1 receptor | P43220 | HEK293 GLP-1R CRE-luciferase, luminescence, 24 h; GLP-1R form is constitutively active | Potency, µM (doses to about 38.3 µM), without a hit: at the top dose activity change, negative = inhibition, usual class: inhibitors | hit rate 1.6% among 410,000; further: potency means the concentration at half of the fitted maximal effect; on the % scale 0 is the no-effect control and ±100 the full control effect; nearly all actives have a fitted effect of over 55% in size
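Stable HEK293 clone (constitutively active GLP-1R + cAMP-response luciferase); 200 cells/uL plated, 12 h pre-culture, compound 24 hr, 37 deg C/5% CO2; detection reagent 12 min RT; luminescence.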
LDHA block: blocks human lactate dehydrogenase A. P00338. activity change, % (values are at about 110 or 230 µM). hit rate 0.15% among 480,000. purified LDHA, NADH/diaphorase-resazurin fluorescence; stronger effect = lower value; in the data active means activity change below about -30%; inconclusive means mostly about -25% to -30%;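 further: plate controls were DMSO wells for no effect and wells without enzyme for full effect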
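Enzyme activity of human lactate dehydrogenase 5 (2 nM; 0.06 mM NADH, 0.2 mM pyruvate, 5 min, RT) is measured via a resazurin/diaphorase fluorescence readout of residual NADH.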
mIDH1 inhibitor: human IDH1 R132H inhibition. O75874. IDH1-R132H enzyme, NADPH consumption, diaphorase/resazurin fluorescence. Potency, µM (series often up to 76.6 µM), without a hit: top-dose activity change, negative = inhibition, actives largely listed as inhibitors. hit rate 0.093% among 390,000. AID 602179; further: potency means the concentration at half of the fitted maximal effect; on the % scale 0 is the no-effect control and ±100 the full control effect; nearly all actives have a fitted effect of over 65% in size
Target sequence (O75874 whole entry R132H, stated change not applied): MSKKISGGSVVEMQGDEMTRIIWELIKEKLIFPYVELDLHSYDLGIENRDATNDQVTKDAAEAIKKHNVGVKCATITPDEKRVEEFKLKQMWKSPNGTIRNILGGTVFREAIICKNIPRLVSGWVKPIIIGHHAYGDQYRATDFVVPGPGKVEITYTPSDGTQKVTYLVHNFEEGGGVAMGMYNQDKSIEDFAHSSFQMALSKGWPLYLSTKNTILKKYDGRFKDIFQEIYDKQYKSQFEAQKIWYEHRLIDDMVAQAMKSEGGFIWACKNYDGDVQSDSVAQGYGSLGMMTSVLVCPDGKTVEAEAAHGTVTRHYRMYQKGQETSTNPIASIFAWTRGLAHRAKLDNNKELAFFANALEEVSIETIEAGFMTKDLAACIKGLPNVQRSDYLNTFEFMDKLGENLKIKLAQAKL
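IDH1-R132H (0.5 ug/mL) preincubated 30 min with compound, then NADPH (0.016 mM) and alpha-KG (2 mM) added; 80 min at RT, pH 7.5. Remaining NADPH coupled via diaphorase/resazurin to fluorescence (540/590 nm); concentration-response curves normalized to no-enzyme control.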
An asterisk follows results filed as active; i = inactive; ? = inconclusive; . = no result given; [ ] = remark or other dose. Sampled rows, rich in hits. Any-hit rate of the full collection: about 1.7%. Unless noted, the call rests on the fitted dose curve; in most records, active means well fitted curve in the direction sought with a large enough effect; inconclusive means small, poorly fitted or top-dose-only effect, or another doubt; inactive means no such curve, though single readings can be large; an effect the other way counts as inactive or inconclusive.

SMILES | PTHR1 agonist | GLP1R cytotox | GLP-1R agonist | GLP1R inv ag | LDHA block | mIDH1 inhibitor
Cc1ccc(C(=O)/C=C/c2ccc(-c3ccccc3)cc2)cc1[N+](=O)[O-] | . | . | . | . | 1 | .
CN1C[C@H]2CON(C)[C@H]2C[C@H]1c1cccc(-c2ccc(C#N)cc2)c1 | 0% | 6% | 1% | 11% | -4 | 3%[38.3 µM]
O=C(c1ccc(S(=O)(=O)Nc2cccc(C(F)(F)F)c2)cc1)N1CCN(c2ccccc2O)CC1 | -26% | 2% | 3% | 10µM* | 0 | 4%
c1ccc(CN2CCN(CCOCCOc3cccc4ccccc34)CC2)cc1 | -15% | ? | 0% | 7.9µM* | -23 | 15%
NC1(C(=O)O)CSSC1 | -9% | 11µM* | 0% | ? | -9 | -2%
Cc1ccc2c(c1)-c1c(cnn1CC(=O)O)CO2 | 33%[57.5 µM] | -6% | -14% | 3% | -4 | 3%
Cc1cccc(C)c1Nc1sc(C(=O)c2ccccc2)c(N)c1C(=O)Nc1ccc(F)cc1 | -35% | -22% | . | 11µM* | 4 | -21%
Cc1cc(=O)[nH]c(-n2nc(C)c(Oc3ccccc3O)c2C)n1 | i | 17% | 1% | -22% | 0 | 7%
Cc1ccc(NC(=O)[C@@H](c2ccccc2)N2Cc3ccccc3C2=O)cc1F | -17% | -7% | -4% | 10µM* | 0 | -4%
Cc1ccc(-c2cn3ccccc3n2)cc1NS(=O)(=O)c1ccccc1 | . | . | . | . | 7 | .
O=C(Nc1ccccc1)N(Cc1ccccc1)CC(O)C(F)(F)F (stereo unspecified) | i | -19% | -7% | -2% | -4 | -1%
CCN(CCO)C(=S)Nc1cc(C)cc(C)c1 | . | . | . | . | 0 | .
CCN1c2cc(C)ccc2-n2cccc2C12CCN(C(=O)Nc1cc(OC)c(OC)c(OC)c1)CC2 | i | -6% | . | 11µM* | 5 | -4%
CCc1ccccc1NC(=O)CSc1nc(-c2ccccc2)nc2cc(=O)[nH]n12 | . | . | . | . | 4 | .
O=C(Nc1ccccc1)Nc1csc2ccccc12 | -5% | 0% | 0% | 8.9µM* | -6 | 20%
O=C(NCCCN1CCCC1)c1ccc(CSCc2cccc(Cl)c2)o1 | -13%[57.5 µM] | -13% | 6% | ? | -12 | 2%
CC1COC(=O)C(NNc2ccc(Cl)c(Cl)c2)=N1 (stereo unspecified) | -4% | ? | -1% | 2.2µM* | 0 | 4%
NNC(=O)c1[nH]c2ccc(Br)cc2c1-c1ccccc1 | -18% | -17% | 11% | ? | -4 | ?
CC(C)C[C@H]1CCC[C@H](CC(C)C)[N+]1(C)C | . | . | . | . | -9 | .
Cc1nc(NC(=O)c2ccccc2)sc1-c1csc(Nc2ccc(C(F)(F)F)cc2)n1 | . | . | . | . | -4 | .
CCN(CC(=O)Nc1ccc2c(c1)OCCO2)CC(=O)Nc1ccccc1C(F)(F)F | -5% | -10% | 14% | -1% | -46* | 11%
O=C(NCc1ccccc1)c1ccc(CN2CCC(Cc3ccccc3)CC2)cc1 | -12% | -13% | 7% | 10µM* | 0 | -1%
Cc1ccc(-c2nc3c(cnn3-c3ccccc3)c(=O)n2-c2cccc(Cl)c2)cc1 | i | -2% | . | 4.5µM* | 0 | 16%
CC1CCN(Cc2c(C(=O)N/N=C/c3cc(Br)ccc3O)nnn2-c2nonc2N)CC1 | i | 124% | -1% | 4µM* | -11 | 4%
Cc1cc(C)c(C)c(OCCNCc2ccccc2)c1 | -24% | -2% | 12% | ? | -19 | 2%
SMILES | PTHR1 agonist | GLP1R cytotox | GLP-1R agonist | GLP1R inv ag | LDHA block | mIDH1 inhibitor
CCNc1nc(-c2sc(NC(=O)C(C)(C)C)nc2C)c(-n2cc(-c3ccccc3)nn2)s1 | -52% | ? | -33% | 10µM* | 3 | .
COC(=O)C1=C(N)Oc2cc(C)n(CC3CCCO3)c(=O)c2C1c1ccccc1OC (stereo unspecified) | i | -7% | -7% | 7% | -4 | 5%
Cc1ccc(NCc2cc3ccccc3[nH]c2=O)cc1C | . | . | . | . | 8 | .
Cc1cc(=O)c(C(=O)OCC#N)nn1-c1cccc(C(F)(F)F)c1 | . | . | . | . | -15 | .
Cc1nc2ccccc2c(=O)n1/N=C/c1ccc(O)cc1O | -25% | 0% | -9% | 46% | 0 | 0%
CCCNC(=O)c1ccc2nc(-c3ccccc3)c(-c3ccccc3)nc2c1 | -14%[57.5 µM] | -12% | -5% | 3.5µM* | 2 | 1%
COc1ccccc1N(C)S(=O)(=O)c1ccc(C(=O)OCC(=O)N(C)c2ccccc2)cc1 | i | -1% | 5% | 3.2µM* | -3 | 4%
COc1ccccc1NC(=S)NCCSc1ccc(C)cc1 | i | ? | 1% | 11µM* | -3 | -4%
COc1ccc(CCNC(=O)c2ccc(CN3CCC(Cc4ccccc4)CC3)cc2)cc1OC | -21% | 11% | 8% | 9% | -2 | 3%
COc1ccc(/C=N\n2nnc3ccccc32)cc1 | -20% | -4% | 0% | 5.6µM* | -4 | 6%
Cc1ccc(NC(=O)COC(=O)c2csc3c2CCC(C)C3)cc1S(=O)(=O)N1CCCCC1 (stereo unspecified) | -14% | 3% | -7% | -5% | -1 | -3%
CCS(=O)(=O)Nc1ccc(-c2cc(-c3ccccc3)c3cc(C)ccc3n2)cc1 | i | -11% | -3% | 7.1µM* | 0 | 0%
COc1cc(-c2nnc(SCC(=O)N3CCOCC3)o2)cc(OC)c1OC | i | -6% | 5% | 58% | -6 | 3%
S=C1Nc2ccccc2CS1 | -4% | ? | -7% | ? | -6 | 6%
CC(C)(C)OC(=O)N(CCc1ccccc1)Cc1cccc(OCc2cccc(NC(=O)/C=C/c3ccccc3)c2)c1 | -54% | 2% | 6% | ? | -10 | 1%[38.3 µM]
O=C(Nc1nccs1)c1cc(-c2ccccc2)nc2ccccc12 | -7% | -4% | 2% | 5µM* | -5 | 2%
O=C(NCCc1csc(-c2ccc(C(F)(F)F)cc2)n1)c1ccc(F)c(F)c1 | -32% | -12% | -2% | 10µM* | 3 | -3%
